Experiment [1] is described as follows: qHTS assay to identify small molecule agonists of the peroxisome proliferator-activated receptor delta (PPARd) signaling pathway - cell viability counter screen (AID 743211). Also: nearly all actives have a fitted effect of over 55% in size. Also: potency is read from the fitted curve at half-maximal effect. The essentials:
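Read-out: CellTiter-Glo luminescence, 30 min RT, measured in the same wells as the beta-lactamase reporter. Cells: GeneBLAzer PPAR delta UAS-bla HEK293H, 3000 cells/well, compound exposure 17 h at 37C.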

Experiment [2] concerns the target Peroxisome proliferator-activated receptor delta (Homo sapiens) (UniProt Q03181). Description: qHTS assay to identify small molecule agonists of the peroxisome proliferator-activated receptor delta (PPARd) signaling pathway (AID 743212; calls by dose curve). The essentials: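 HEK293H PPARd-bla cells; 5 h preincubation 37 C/5% CO2; compound (DMSO) 37 C; LiveBLAzer B/G FRET substrate 2 h RT; fluorescence intensity.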

Experiment [3] is described as follows: qHTS assay to identify small molecule antagonists of the peroxisome proliferator-activated receptor delta (PPARd) signaling pathway - cell viability counter screen (AID 743213). Also: nearly all actives have a fitted effect of over 50% in size. Also: potency is read from the fitted curve at half-maximal effect. In a few lines:
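PPARd-bla HEK293H cells were treated with compounds plus agonist L165041 (300 nM final) for 17 h at 37 C. Viability was then read in the same wells by CellTiter-Glo luminescence after 30 min at room temperature.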

The target in experiment [4] is Peroxisome proliferator-activated receptor delta (Homo sapiens) (UniProt Q03181). Description: qHTS assay to identify small molecule antagonists of the peroxisome proliferator-activated receptor delta (PPARd) signaling pathway (AID 743215; active = well fitted inhibition curve with a large enough effect in the signal ratio in the repeat runs, not every such curve was filed as active; the % refers to the signal ratio;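 also: cells stimulated with agonist L165041 at 300 nM final during compound exposure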; also: potency is read from the fitted curve at half-maximal effect). The essentials: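 Antagonist-mode beta-lactamase reporter screen: HEK293H cells with UAS-bla under PPARd control, stimulated by 300 nM L165041 (final) alongside test compound for 17 h at 37 C, then FRET fluorescence after 2 h substrate incubation.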
Chain of Peroxisome proliferator-activated receptor delta (Homo sapiens) (Q03181 whole entry, looked up): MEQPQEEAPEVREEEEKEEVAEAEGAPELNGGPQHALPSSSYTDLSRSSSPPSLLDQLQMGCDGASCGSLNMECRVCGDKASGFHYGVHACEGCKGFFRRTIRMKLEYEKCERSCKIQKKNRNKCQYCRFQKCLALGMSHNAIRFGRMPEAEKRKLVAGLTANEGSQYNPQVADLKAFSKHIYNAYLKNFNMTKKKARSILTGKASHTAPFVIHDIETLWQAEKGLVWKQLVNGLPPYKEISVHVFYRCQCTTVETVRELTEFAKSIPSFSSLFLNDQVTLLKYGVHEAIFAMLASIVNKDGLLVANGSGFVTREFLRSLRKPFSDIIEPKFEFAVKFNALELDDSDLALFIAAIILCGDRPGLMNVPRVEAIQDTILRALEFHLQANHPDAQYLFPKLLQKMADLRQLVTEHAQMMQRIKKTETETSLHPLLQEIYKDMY
In general terms: Quantitative high-throughput screening tests each substance at several concentrations.

Experiment [5] concerns the target Bile acid receptor (Homo sapiens) (UniProt Q96RI1). Description: qHTS assay to identify small molecule antagonists of the farnesoid-X-receptor (FXR) signaling pathway (AID 743217; active = well fitted inhibition curve with a large enough effect in the signal ratio in the repeat runs, not every such curve was filed as active; the % refers to the signal ratio; also: potency is read from the fitted curve at half-maximal effect). The essentials: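 Beta-lactamase reporter under UAS control in HEK 293T cells; compound exposure 16 h at 37 °C in the presence of chenodeoxycholic acid (50 uM final); signal from B/G FRET substrate after 2 h at room temperature.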

The nature of experiment [6]: qHTS assay to identify small molecule agonists of the farnesoid-X-receptor (FXR) signaling pathway - cell viability counter screen (AID 743218). Also: nearly all actives have a fitted effect of over 45% in size. In a few lines: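 In GeneBLAzer FXR-UAS-bla HEK 293T cells, compounds act for 16 h at 37 C. Cell viability is then scored in the reporter wells by CellTiter-Glo, 30 min at RT, luminescence.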
In experiment [7] the target is Bile acid receptor (Homo sapiens) (UniProt Q96RI1). Put plainly: qHTS assay to identify small molecule agonists of the farnesoid-X-receptor (FXR) signaling pathway (AID 743220; active = well fitted activation curve with a large enough effect in the signal ratio in the repeat runs, not every such curve was filed as active; the % refers to the signal ratio). In a few lines:
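Beta-lactamase reporter under UAS control in GeneBLAzer FXR HEK 293T cells (5000/well) measured with LiveBLAzer FRET substrate after 2 h at room temperature. Compound exposure lasted 16 h at 37C.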

Experiment [8] can be described thus: qHTS assay to identify small molecule antagonists of the farnesoid-X-receptor (FXR) signaling pathway - cell viability counter screen (AID 743221; active = well fitted cell-killing curve with a large enough effect in the repeat runs, not every such curve was filed as active; also: nearly all actives have a fitted effect of over 50% in size; also: potency is read from the fitted curve at half-maximal effect). The essentials: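 HEK 293T FXR-bla cells, 5 h pre-incubation; compound + CDCA 50 uM final, 16 h, 37 C; beta-lactamase FRET read first, then CellTiter-Glo luminescence, 30 min RT.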
Experiment [9] addresses Vitamin D3 receptor (Homo sapiens) (UniProt P11473). Description: qHTS assay to identify small molecule agonists of the vitamin D receptor (VDR) signaling pathway (AID 743222; calls by dose curve). The essentials: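 Agonist activity measured in VDR-bla reporter cells. Exposure 16 h, 37C, 5% CO2; detection by B/G FRET substrate, 2 h RT.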
The target is the same in experiment [10]. Put plainly: qHTS assay to identify small molecule antagonists of the vitamin D receptor (VDR) signaling pathway (AID 743223; active = well fitted inhibition curve with a large enough effect in the signal ratio in the repeat runs, not every such curve was filed as active; the % refers to the signal ratio). In a few lines:
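Beta-lactamase reporter read-out: FRET substrate fluorescence after 2 h at room temperature, following 16 h exposure of VDR-bla cells to test compound plus 3 nM (final) 1alpha,25-dihydroxyvitamin D3 agonist at 37C.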

Records with an inconclusive call do not appear. Values without a mark were called inactive. Calls of active or inactive are those of the source. Unless noted, calls follow the shape of the dose curve; as a rule, active = well fitted curve in the direction sought with a large enough effect in the repeat runs; inconclusive = weak or mixed curves; inactive = no such curve, though single readings can be large; an effect the other way counts as inactive or inconclusive.

Chain of Bile acid receptor (Homo sapiens) (Q96RI1 whole entry, looked up): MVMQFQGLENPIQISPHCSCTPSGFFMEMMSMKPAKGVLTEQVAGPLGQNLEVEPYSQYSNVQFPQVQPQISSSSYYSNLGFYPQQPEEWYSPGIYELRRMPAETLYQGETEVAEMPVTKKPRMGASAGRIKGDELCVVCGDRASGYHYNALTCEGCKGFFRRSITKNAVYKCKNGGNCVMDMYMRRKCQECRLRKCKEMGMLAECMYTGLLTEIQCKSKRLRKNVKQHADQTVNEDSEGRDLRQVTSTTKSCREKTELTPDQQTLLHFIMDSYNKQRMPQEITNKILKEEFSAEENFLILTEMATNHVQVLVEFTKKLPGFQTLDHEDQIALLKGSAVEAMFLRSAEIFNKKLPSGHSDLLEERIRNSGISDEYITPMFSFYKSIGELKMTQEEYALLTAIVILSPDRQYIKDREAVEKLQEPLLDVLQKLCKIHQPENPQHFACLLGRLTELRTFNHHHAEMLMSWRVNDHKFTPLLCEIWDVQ
Chain of Vitamin D3 receptor (Homo sapiens) (P11473 whole entry, looked up): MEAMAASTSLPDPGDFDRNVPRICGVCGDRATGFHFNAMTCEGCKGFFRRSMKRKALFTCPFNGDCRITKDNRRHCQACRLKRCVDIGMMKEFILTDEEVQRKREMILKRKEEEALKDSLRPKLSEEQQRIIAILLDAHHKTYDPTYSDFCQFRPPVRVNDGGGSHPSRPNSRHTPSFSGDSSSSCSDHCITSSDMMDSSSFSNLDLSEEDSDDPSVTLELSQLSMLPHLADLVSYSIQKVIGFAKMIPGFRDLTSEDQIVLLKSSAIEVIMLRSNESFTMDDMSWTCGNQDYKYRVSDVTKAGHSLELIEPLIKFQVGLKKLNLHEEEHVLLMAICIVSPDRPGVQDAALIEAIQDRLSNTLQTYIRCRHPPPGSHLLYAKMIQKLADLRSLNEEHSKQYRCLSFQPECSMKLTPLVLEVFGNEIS

In the case of `COCC(C)OC(C)=O` (stereo not drawn), the Potency entry in [1], in [2], in [3], in experiment [4], in experiment [5] and in experiment [6] was “inactive” throughout. Besides, the Potency result in experiment [7], in experiment [8] and in [9] was “inactive” throughout. The molecule was called inactive in experiment [10].
Take `COc1cc(Cl)c(OC)cc1N`: the Potency entry in experiment [1], in experiment [2], in experiment [3], in experiment [4], in experiment [5] and in [6] was “inactive” each time. Further, the Potency entry in [7], in [8] and in experiment [9] was “inactive” each time. Further, the result in experiment [10] was inactive.
Regarding `O=C(CS)Nc1ccccc1`, the Potency entry in experiment [1], in [2], in experiment [3], in experiment [4], in experiment [5] and in experiment [6] was “inactive” in each case. Moreover, the Potency entry in [7], in [8] and in experiment [9] was “inactive” in each case. In addition, the outcome in experiment [10] was inactive.
`CC1OC(=O)C(C)OC1=O` (stereo not drawn): the Potency result in [1], in [2], in experiment [3], in experiment [4], in experiment [5] and in [6] was “inactive” throughout. The Potency result in [7], in [8] and in [9] was “inactive” each time. Further, the molecule was called inactive in experiment [10].
Take `CCNc1cc(O)ccc1C`: the Potency entry in experiment [1], in [2], in experiment [3], in [4], in experiment [5] and in [6] was “inactive” throughout. Also, the Potency result in experiment [7], in experiment [8] and in experiment [9] was “inactive” each time.
Consider `CCOC(=O)C(F)(F)F`, for which the Potency entry in experiment [1], in experiment [2], in [3], in experiment [4], in experiment [5] and in experiment [6] was “inactive” in each case. Also, the Potency entry in experiment [7], in experiment [8] and in experiment [9] was “inactive” each time. Moreover, in experiment [10], the molecule was classed as inactive.
Take `Nc1cccc([N+](=O)[O-])c1`: the Potency entry in [1], in [2], in experiment [3], in experiment [4], in [5] and in [6] was “inactive” in each case. Also, the Potency entry in [7] and in [8] was “inactive” throughout.
As for `CC(C)Cc1ccc(C(C)C(=O)OCc2ccccn2)cc1` (stereo not drawn), the Potency entry in experiment [1], in experiment [2], in experiment [3], in [4], in [5] and in experiment [6] was “inactive” throughout. For the same molecule, the Potency result in experiment [7], in experiment [8] and in experiment [9] was “inactive” throughout. Besides, in experiment [10], the outcome was inactive.
For the molecule `O=[N+]([O-])c1ccc(NCCO)c(OCCO)c1`, the Potency result in [1], in experiment [2], in experiment [3], in [4], in experiment [5] and in [6] was “inactive” throughout. In addition, the Potency entry in experiment [7], in experiment [8] and in experiment [9] was “inactive” throughout. The molecule was called inactive in experiment [10].
Turning to `C=C(C)C(=O)OCCO`, the Potency entry in experiment [1], in [2], in experiment [3], in experiment [4], in [5] and in experiment [6] was “inactive” throughout. In addition, the Potency entry in experiment [7], in experiment [8] and in [9] was “inactive” each time. The outcome in [10] was inactive.
With `NCCCN1CCOCC1`, the Potency result in experiment [1], in [2], in [3], in [4], in [5] and in [6] was “inactive” throughout. Further, the Potency entry in experiment [7], in experiment [8] and in experiment [9] was “inactive” throughout. For the same molecule, the molecule was classed as inactive in [10].
Turning to `CCCCCCc1ccc(-c2ccc(C#N)cc2)cc1`, the Potency entry in experiment [1], in [2], in experiment [3], in experiment [4], in [5] and in experiment [7] was “inactive” throughout. Also, in experiment [8], the Potency entry is “inactive”.
With `O=S(c1cc(Cl)cc(Cl)c1O)c1cc(Cl)cc(Cl)c1O`, the Potency in experiment [1] is 23.7 µM (active).
Turning to `Clc1ccc2c(c1)CCc1cccnc1C2=C1CCNCC1`, the Potency in [1] is 26.6 µM (active); in experiment [3], 15 µM (active); in experiment [4] it was 29.8 µM (active); in experiment [5], 29.8 µM (active); in experiment [8], 29.8 µM (active). In addition, the Potency result in experiment [2], in experiment [7] and in [9] was “inactive” each time.
For `O=C(O)c1ccccc1Cl`, the Potency result in [1], in experiment [2], in [3], in experiment [4], in [5] and in [7] was “inactive” throughout. Also, the Potency result in [8] and in experiment [9] was “inactive” in each case. Also, the molecule was classed as inactive in experiment [10].
With `CC(C)Nc1ccc(NC(C)C)c2c1C(=O)c1ccccc1C2=O`, the Potency entry in experiment [1], in experiment [2], in experiment [3], in experiment [4], in [5] and in experiment [7] was “inactive” in each case. The Potency result in [9] is “inactive”. In experiment [10], the molecule was classed as inactive.
For `CCCCC1=NC2(CCCC2)C(=O)N1Cc1ccc(-c2ccccc2-c2nn[nH]n2)cc1`, the Potency entry in [1], in experiment [2], in experiment [3], in experiment [4], in [5] and in experiment [6] was “inactive” throughout. Further, the Potency entry in experiment [7], in [8] and in [9] was “inactive” in each case.
On to `O=C1C(O)=C(O)C(=O)C(O)=C1O`, for which the Potency entry in experiment [1], in experiment [2], in [3], in experiment [4], in experiment [5] and in [6] was “inactive” in each case. The Potency result in experiment [7], in experiment [8] and in [9] was “inactive” each time. In experiment [10], the molecule was called inactive.
`CCCn1cnc2c1c(=O)n(CCCCC(C)=O)c(=O)n2C`: the Potency result in experiment [1], in experiment [2], in experiment [3], in experiment [4], in experiment [5] and in [6] was “inactive” each time. The Potency result in experiment [7], in [8] and in experiment [9] was “inactive” each time. Besides, the molecule was classed as inactive in [10].
On to `OC[C@H]1O[C@@H](OCCc2ccc(O)cc2)[C@H](O)[C@@H](O)[C@@H]1O`, for which the Potency result in experiment [1], in experiment [2], in experiment [3], in experiment [4], in [5] and in experiment [6] was “inactive” in each case. Also, the Potency entry in experiment [7], in experiment [8] and in [9] was “inactive” throughout.
Take `C=CCOC(=O)CCC1CCCCC1`: the Potency entry in experiment [1], in experiment [2], in experiment [3], in experiment [4], in experiment [5] and in experiment [6] was “inactive” throughout. In addition, the Potency entry in [7], in [8] and in [9] was “inactive” in each case. Besides, in experiment [10], the call was inactive.
`C=C1[C@H]2CC[C@@H]3[C@H]2C(C)(C)CCC[C@]13C`: the Potency entry in experiment [1], in experiment [2], in [3], in experiment [4], in experiment [5] and in [6] was “inactive” each time. Also, the Potency entry in experiment [7] and in experiment [8] was “inactive” in each case.
For the molecule `CC(=O)c1cccc([N+](=O)[O-])c1`, the Potency entry in [1], in [2], in [3], in experiment [4], in experiment [5] and in [6] was “inactive” throughout. The Potency entry in [7], in experiment [8] and in [9] was “inactive” each time. For the same molecule, the result in experiment [10] was inactive.
Take `C[C@@H](c1ncncc1F)C(O)(Cn1cncn1)c1ccc(F)cc1F` (stereo partly drawn): the Potency result in experiment [1], in experiment [2], in experiment [3], in [4], in [5] and in [6] was “inactive” in each case. The Potency entry in experiment [8] is “inactive”.
